UHRF1 MBD2 ctr – human UHRF1 methylated DNA binding inhibitors | inhibition, % at 4.4 µM | AID 687016 | Q96T88 | UHRF1 binding to methylated oligo, TR-FRET | 0.75% of 370,000 active; in the data active = inhibition above about 21%;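 also: UHRF1 SRA domain binding a hemimethylated CpG hairpin DNA probe; 0% = median of test compound wells and 100% = reference inhibitor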
MBD2 inh – blocks human MBD2 binding to methylated DNA; Q9UBB5; TR-FRET, MBD2 binding to methylated oligonucleotide; inhibition, % at 4.4 µM; 0.31% of 370,000 active; in the data active = inhibition above about 13%
Target sequence (Q9UBB5 whole entry, looked up): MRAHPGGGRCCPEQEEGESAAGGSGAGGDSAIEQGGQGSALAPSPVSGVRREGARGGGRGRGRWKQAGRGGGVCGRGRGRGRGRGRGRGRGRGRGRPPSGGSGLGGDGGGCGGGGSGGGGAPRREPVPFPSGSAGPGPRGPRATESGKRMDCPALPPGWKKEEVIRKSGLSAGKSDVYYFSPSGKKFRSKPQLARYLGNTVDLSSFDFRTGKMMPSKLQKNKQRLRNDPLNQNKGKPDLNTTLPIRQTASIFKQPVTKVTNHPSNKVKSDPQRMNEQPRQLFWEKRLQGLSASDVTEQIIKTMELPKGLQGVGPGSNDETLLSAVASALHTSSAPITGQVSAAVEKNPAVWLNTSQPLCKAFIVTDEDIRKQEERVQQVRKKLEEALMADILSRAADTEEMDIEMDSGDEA
PfM18AAP inh-1 – blocks P. falciparum M18 aspartyl aminopeptidase; recombinant PfM18AAP, H-Glu-NHMec fluorogenic cleavage; inhibition, % at 7.35 µM; 1.2% of 290,000 active;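 active = inhibition above the campaign mean inhibition over all tested compounds plus 3 SD, cut at about 28% in these data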;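 also: 0% = plate median of test compound wells and 100% = 2 mM ZnCl2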
PfG6PD inh – PfG6PD (Plasmodium falciparum) enzyme inhibition | PfGluPho enzyme, NADPH resazurin-diaphorase fluorescence | inhibition, % at 20 µM | 0.78% of 350,000 active | AID 504690;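 active = inhibition reaching at least a set limit at 20 µM in the primary screen, cut at about 59% in these data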;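 also: 0% = DMSO wells with substrate and 100% = DMSO wells lacking glucose-6-phosphate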
PRMT1 inh – blocks human protein arginine methyltransferase 1. Q99873. recombinant PRMT1, activity-based probe fluorescence polarization. inhibition, % at 2.79 µM. 1.3% of 370,000 active. AID 652257;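 active = inhibition above about 21% made by adding two undisclosed values, limit read from the data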
PfM18AAP inh-2 – PfM18AAP inhibition, confirmation. shares compounds with PfM18AAP inh-1. recombinant PfM18AAP, H-Glu-NHMec fluorogenic cleavage. inhibition, % at 7.35 µM. 28% of 2,400 active;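 active = mean inhibition over replicate wells above the hit cutoff set for the earlier primary screen, cut at about 29% in these data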;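 also: 0% = median of test compound wells and 100% = 2 mM ZnCl2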
CTSL1 confirm – Cathepsin L (human) inhibition, confirmation | inhibition, % at 5.96 µM | purified cathepsin L1, Z-Leu-Arg-MCA fluorescence | AID 2178 | 2,400 tested, under 10 active | shares compounds with PfM18AAP inh-1;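 active = average inhibition across replicates above the hit cutoff set in the earlier primary screen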;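 also: 0% = median of test compound wells and 100% = Z-Phe-Ala-diazomethylketone 1 µM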
Starred values were filed as active, the others as inactive; x = no result shown. Hits are enriched below; roughly 3.3% of the tested compounds scored in any of these assays.

SMILES	UHRF1 MBD2 ctr	MBD2 inh	PfM18AAP inh-1	PfG6PD inh	PRMT1 inh	PfM18AAP inh-2	CTSL1 confirm
Cc1ccc(C(=O)NC(=S)NNC(=O)CC#N)cc1	-5.3	-1.3	33.1*	1.2	4.3	-29.8	0.1
Cc1ccc(N2CCN(S(=O)(=O)c3c(C)nc4sccn4c3=O)CC2C)cc1 (stereo not drawn)	-0.7	-4.0	x	x	4.4	x	x
Cc1cc(NS(=O)(=O)c2ccccc2)cc(Cl)c1O	-3.3	-3.8	67.0*	24.0	0.9	-55.9	-4.5
Cc1cccc(-n2c(Cc3ccccc3)n[nH]c2=S)c1	3.1	6.1	33.8*	38.7	1.4	-5.0	-13.2
COc1ccc(N2C(=O)CC(Sc3ncccc3C(=O)O)C2=O)cc1 (stereo not drawn)	1.0	-1.3	0.9	3.6	0.7	x	x
O=C(Nc1ccc(N2CCCCC2)cc1)c1ccccc1	0.2	2.5	4.7	11.3	0.2	x	x
CCC[C@H]1[C@@H](OC(=O)NCc2cccnc2)CC[C@@]23CCCN2C(=O)CCC[C@@H]13	-1.1	-0.5	x	x	2.4	x	x
COCCCNC(=S)NNC(=S)Nc1ccc(OC)cc1	-0.2	-2.8	49.2*	10.6	-6.9	-1.7	-4.3
NS(=O)(=O)c1cc(C(=O)NCC2CCCCC2)ccc1Cl	-0.7	-0.1	6.9	-7.1	-0.3	x	x
Oc1ccc(/C=N/n2c(COc3ccccc3)n[nH]c2=S)c(O)c1	-0.3	2.7	33.2*	41.2	1.6	12.3	2.7
C/C(=N\NC(=O)CC#N)c1ccc(Oc2ccccc2)cc1	15.8	0.4	33.0*	-6.9	3.1	-27.8	2.2
Oc1ccccc1N=Cc1c(O)ccc2oc3c(c12)CCCC3	-16.3	-17.3	39.1*	4.0	14.6	8.9	2.6
CC1CC(C)CN(S(=O)(=O)c2ccc(NN)nc2)C1 (stereo not drawn)	-0.8	-3.0	45.9*	-6.5	0.4	33.4*	0.7
Nc1nncn1C(=O)CCCOc1ccc(Cl)cc1Cl	-3.8	1.4	47.0*	-7.0	-4.6	62.8*	4.3
CCCCCCCCNC(=O)C1CSCCS(=O)(=O)N1Cc1ccc(F)cc1 (stereo not drawn)	-0.7	-2.0	x	x	1.1	x	x
Cc1nnc2ccc(N3CCCCC3)nn12	-3.6	-6.6	-3.6	-7.9	-0.3	x	x
COc1c(C)cc(C(O)c2ncc(-c3cccc(F)c3)[nH]2)cc1C (stereo not drawn)	0.4	-1.4	x	x	-2.5	x	x
C/C(CC(=O)Nc1ccc2ccccc2c1)=N\NC(=O)c1ccc(O)c(O)c1	1.7	-2.8	68.5*	-23.5	-1.9	50.4*	-1.6
N#CCC(=O)NNC(=S)Nc1ccccc1C(F)(F)F	-6.5	-3.3	46.1*	-9.1	-2.1	-36.7	0.6
CC(C)c1ccc(S(=O)(=O)N2CCN(CC(=O)c3ccc(O)c(O)c3)CC2)cc1	2.3	-5.1	67.3*	x	14.8	35.6*	6.8
COc1ccc(C(c2c(C)[nH][nH]c2=O)c2c(C)[nH][nH]c2=O)cc1Br	-7.7	-4.3	36.1*	8.7	8.1	15.1	2.5
O=C(O)c1ccc(Nc2nc3ccccc3nc2NS(=O)(=O)c2cccs2)cc1	1.1	3.0	-5.6	-11.6	0.3	x	x
COc1ccccc1NC(=O)NNC(=O)c1ccc2ccccc2c1O	1.0	1.9	33.1*	-5.3	-1.2	3.8	-0.3
COc1cc2c(c(OC)c1OC)-c1ccc(N(C)CC(OC)OC)c(=O)cc1[C@@H](NC(C)=O)CC2	-2.9	-3.8	45.1*	-2.7	5.0	-32.1	-5.5
CCOC(=O)NC1(Nc2cccc(Cl)c2)Oc2ccccc2O1	0.6	-1.2	51.8*	4.3	19.3	63.5*	1.2
SMILES	UHRF1 MBD2 ctr	MBD2 inh	PfM18AAP inh-1	PfG6PD inh	PRMT1 inh	PfM18AAP inh-2	CTSL1 confirm
O=C(CC(Nc1ccccc1)C(=O)O)c1ccccc1 (stereo not drawn)	-3.9	-3.3	x	12.7	12.2	x	x
CCn1c(/C=C/c2ccc(O)c(O)c2)nc2ccccc2c1=O	0.2	-2.8	54.2*	19.9	4.3	42.7*	0.8
Cc1ccc(C2CC(=O)N3CN(c4ccc(Br)cc4)CSC3=C2C#N)o1 (stereo not drawn)	41.3*	6.8	37.2*	54.5	81.7*	-4.2	1.9
C=C(C)CN1C(=O)C2(OCCO2)c2ccccc21	1.8	-3.6	-8.8	-8.3	-2.6	x	x
O=C(CSc1nnc(COc2ccccc2)o1)Nc1nccs1	-1.5	4.3	26.5	-31.5	2.1	x	x
CC(=O)N1CCC(=NNc2ncc(C(F)(F)F)cc2Cl)CC1	-4.2	1.8	33.4*	12.6	1.7	-3.2	4.7
CCCCC(=O)NNC(=S)NC(=O)c1ccc([N+](=O)[O-])cc1	-4.6	-0.8	38.8*	18.2	3.8	-24.6	-1.8
COc1cccc(Nc2nc(-c3ccc(O)cc3)cs2)c1	-2.6	-0.5	43.1*	14.0	3.7	33.7*	-1.2
CCOC(=O)C1C(=O)C=C(c2cccs2)CC1c1ccccc1 (stereo not drawn)	-1.5	4.6	55.8*	11.4	-3.7	-43.0	-1.5
Nc1c(Cl)cc(-c2cn(CCC(=O)O)c(-c3ccc(Cl)nc3)n2)cc1Cl	1.2	2.2	x	-12.8	5.4	x	x
Cc1[nH]nc2c1C(c1cc(Br)cs1)C(C#N)=C(N)O2 (stereo not drawn)	2.8	-2.5	71.7*	-11.0	3.3	62.2*	-0.4
COCc1cc(C2C(C(=O)c3ccco3)=C(O)C(=O)N2CCOCCO)ccc1O (stereo not drawn)	-1.9	-0.1	43.2*	5.3	-1.3	-19.8	6.3
O=c1c2ccccc2cnn1Cc1n[nH]c(=S)n1-c1ccc(Cl)cc1Cl	x	x	17.4	x	x	x	x
COc1cc(/C=N\Nc2nc3ccccc3o2)cc(OC)c1OC	-0.1	-6.7	10.5	18.1	-0.5	x	x
O=C(NC(=S)Nn1cnnc1)c1ccccc1Br	-4.1	-7.6	79.3*	29.0	-1.9	78.2*	-5.5
Cc1cc2c(cc1C)NC(CC(=O)NCc1ccccc1)C(=O)N2 (stereo not drawn)	0.3	-3.4	7.2	0.5	2.7	x	x
O=C(NC1CCCCN(Cc2cccc(Cl)c2)C1=O)C1CCCCC1 (stereo not drawn)	0.3	1.4	x	x	4.6	x	x
NNc1nc2ccccc2c(=O)n1Cc1ccccc1	4.3	-2.4	54.2*	50.7	1.0	38.6*	3.2
Nc1nonc1C(=O)NCCNC(=O)c1cccc(Cl)c1	-0.9	-4.5	2.3	-4.9	-4.1	x	x
Cc1cccc(NC(=S)Nc2cccc3ccccc23)c1	-4.4	-1.9	14.5	21.9	4.6	x	x
O=C1NC[C@@H]2CCCN2C1=O	-0.3	1.6	x	x	-0.1	x	x
O=C(c1ccc(F)cc1)N1CCN(Cc2ccccc2)CC1	0.1	-4.0	-2.3	-9.7	3.3	x	x
O=C(c1ccc(F)cc1)n1ccc2ccc(-c3ccc4ccn(Cc5ccccc5)c4c3)cc21	0.1	1.1	x	x	4.3	x	x
COc1ccc(OC)c(NC(=O)CNC(=O)c2ccc([N+](=O)[O-])cc2)c1	12.1	-1.4	4.8	-9.1	-0.6	x	x

Compound activity as filed in PubChem BioAssay.
